Holding throughout (assay): PBM binding z-score (relative to random genomic background probes); higher = stronger binding; sequences stand for … in GC…GCGATTGACAGCGTAGAATGAAGG
Experiment [1] has as its system FXR:RXRa (NR concentration 270 nM, RXRa partner concentration 90 nM). The essentials:
(§1)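 The probes on custom Agilent 4×180K protein-binding microarrays were double-stranded, with 34-nt variable regions bearing direct-repeat seeds, single-nucleotide variants, half-site ablations and random human genomic background sequences. Incubation lasted 1 h with ligand-free nuclear receptor dimers in PBS pH 7.4, 2% milk, 0.02% Triton X-100, 1 mM DTT, 0.2 mg/mL BSA and 0.4 mg/ml salmon testes DNA. Antibodies against each partner (one per run) detected bound dimers, and fluorescence scans were regression-normalized. Binding z-scores take the random background probes as reference.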

Experiment [2] concerns LXRa:RXRa (NR concentration 270 nM, RXRa partner concentration 90 nM). The essentials:
as §1

Experiment [3] deals with LXRa homodimer (NR concentration 270 nM). The method in brief: as §1
The test system of experiment [4] is LXRb:RXRa (NR concentration 270 nM, RXRa partner concentration 90 nM). The essentials: as §1
Experiment [5] deals with LXRb homodimer (NR concentration 270 nM). The method in brief:
as §1

In experiment [6] the test system is PPARa:RXRa (NR concentration 270 nM, RXRa partner concentration 90 nM). The method in brief: as §1
Experiment [7] concerns PPARg:RXRa (NR concentration 180 nM, RXRa partner concentration 90 nM). The method in brief: as §1
The test system of experiment [8] is PPARg:RXRa 270nM:90nM, anti-RXR (NR concentration 270 nM, RXRa partner concentration 90 nM). The method in brief:
as §1

For experiment [9], the system named is PPARg:RXRa 30nM:10nM, anti-RXR (NR concentration 30 nM, RXRa partner concentration 10 nM). The essentials: as §1
The test system of experiment [10] is PPARg:RXRa 90nM:30nM, anti-RXR (NR concentration 90 nM, RXRa partner concentration 30 nM). The method in brief:
as §1

As to TTAGCAAGGTGAGCTGAGGTCGTTGATCCAACTC, the PBM binding z-score was 0.796 in [1]; 1.32 in experiment [2]; -0.635 in experiment [3]; 0.393 in [4]; -0.992 in [5]; 1.72 in [6]. For the same sequence, the PBM binding z-score in experiment [7] is -0.0318; in [8], 0.607; in experiment [9] it was -0.48; in [10], 0.182.

In the case of CTCGAAAGGTCGTGCTCAGGTGAGTGTACCAAAC, the PBM binding z-score amounted to 5.56 in experiment [1]; 4.02 in experiment [2]; 0.294 in [3]; 3.22 in experiment [4]; 0.22 in [5]; 4.73 in experiment [6]. Further, the PBM binding z-score was found to be 2.35 in experiment [7], 4.01 in [8], 1.05 in experiment [9] and 2.56 in experiment [10].

As for CGAACTAGGTCATCCAGGATAGTGAATACATTGA, the PBM binding z-score is 4.33 in [1]; 2.51 in experiment [2]; 0.425 in experiment [3]; 2.22 in [4]; -0.0288 in [5]; 4.87 in experiment [6]. For the same sequence, the PBM binding z-score is 7.49 in experiment [7], 6.2 in experiment [8], 3.48 in [9] and 5.72 in experiment [10].

Take TCTGCCAGGTCAGTTGGTCAGCTAACGAGCTGCC: the PBM binding z-score is 1.42 in experiment [1]; 0.919 in experiment [2]; -0.414 in experiment [3]; 0.653 in experiment [4]; 0.604 in experiment [5]; 1.61 in experiment [6]. In addition, the PBM binding z-score in [7] is -0.0729; in experiment [8], 1.28; in experiment [9] it was 1.13; in experiment [10] it was 0.918.

As for CAAACTAGGTCACAGAGTTCAAAGTCCGTGCGTA, the PBM binding z-score in experiment [1] was 6.27; in experiment [2], 6.12; in experiment [3] it was 7.46; in experiment [4] it was 4.98; in [5], 0.834; in [6], 6.05. Besides, the PBM binding z-score in experiment [7] turned out to be 9.65; in experiment [8] it was 7.78; in experiment [9] it was 6.58; in experiment [10], 8.06.

For the sequence CCTGCTATGTCAATGGTCAGCTAAAGCAGCTCGC, the PBM binding z-score was -0.419 in experiment [1]; -0.17 in experiment [2]; -0.882 in experiment [3]; -0.227 in experiment [4]; -0.272 in experiment [5]; -0.207 in experiment [6]. The PBM binding z-score in [7] was 0.344; in [8], 1.53; in experiment [9], -0.198; in experiment [10], 0.923.

Regarding ATCGAAAGGTCGACGAGGTCAGTATACACCGTTT, the PBM binding z-score turned out to be 5.54 in [1]; 5.03 in [2]; 1.52 in experiment [3]; 4.61 in [4]; 0.78 in experiment [5]; 5.04 in experiment [6]. For the same sequence, the PBM binding z-score in experiment [7] came to 3.64; in [8] it was 4.13; in experiment [9] it was 1.28; in experiment [10], 2.65.

For the sequence TCAGATAGGTAAACAGGTGAAAGTCCGTAAGTTA, the PBM binding z-score in experiment [1] is 0.678; in [2], 0.827; in experiment [3], 0.121; in experiment [4], 0.939; in experiment [5] it was -0.225; in experiment [6], 2.07. Also, the PBM binding z-score worked out at 1.3 in experiment [7], 2.9 in experiment [8], 4.02 in experiment [9] and 3.81 in experiment [10].

In the case of CCGTCTGGGGCAAAGGTTACCATACTCAGTACGA, the PBM binding z-score is 1.5 in experiment [1]; 1.57 in [2]; -0.23 in experiment [3]; 2.15 in [4]; -0.982 in experiment [5]; 4.92 in experiment [6]. Also, the PBM binding z-score in experiment [7] stood at 10.4; in experiment [8], 8.97; in experiment [9], 9.6; in experiment [10] it was 10.6.

In the case of TCTTGTAGATCAAAAGTTAAGAAAGCCGAAGCCT, the PBM binding z-score in [1] was 0.493; in experiment [2], 0.329; in [3] it was -0.368; in experiment [4] it was 0.277; in [5], -0.137; in [6] it was 1.31. Also, the PBM binding z-score in experiment [7] was 1.83; in experiment [8] it was 4.32; in [9], 3.84; in experiment [10], 4.55.

Consider AGACTGAGGTTATACGTAGATCAGGGAAGAAAGT, for which the PBM binding z-score in experiment [1] is 1.99; in [2] it was 2; in experiment [3], 0.184; in experiment [4], 1.55; in experiment [5] it was -0.196; in experiment [6], 2.58. For the same sequence, the PBM binding z-score is 0.936 in experiment [7], 0.937 in [8], 0.367 in experiment [9] and 0.756 in [10].

As for GGAACGAGGGCAAAGTTGATAGTATCTGTCGACG, the PBM binding z-score in [1] is 1.26; in experiment [2] it was 0.763; in [3] it was -0.348; in experiment [4], 0.972; in [5] it was -0.379; in [6], 4.02. Further, the PBM binding z-score in experiment [7] turned out to be 6.9; in experiment [8] it was 7.32; in experiment [9], 6.78; in [10] it was 7.32.

For the origin of these results see the supplement of paper PMC6555819.
